Screening results deposited in PubChem by Sanford-Burnham Center for Chemical Genomics.
Hits are enriched below; roughly 31% of the tested compounds scored in any of these assays.
CYP2C9 activ – human CYP2C9 activators, primary screen, biochemical, luminescence | Cytochrome P450 2C9 (Homo sapiens), P11712 | recombinant CYP2C9, luciferin-H conversion; stronger effect = higher value; factor 1 = untreated enzyme, 0 = blocked | activation factor at 5 µM | hit rate 1.4% among 96,000 | AID 1024, 2008;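 active means activation factor of 2 or more for CYP2C9 at a 5 µM dose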;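 further: 0 = sulfaphenazole-blocked wells and 1 = vehicle-only wells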
Target sequence (P11712 whole entry, looked up): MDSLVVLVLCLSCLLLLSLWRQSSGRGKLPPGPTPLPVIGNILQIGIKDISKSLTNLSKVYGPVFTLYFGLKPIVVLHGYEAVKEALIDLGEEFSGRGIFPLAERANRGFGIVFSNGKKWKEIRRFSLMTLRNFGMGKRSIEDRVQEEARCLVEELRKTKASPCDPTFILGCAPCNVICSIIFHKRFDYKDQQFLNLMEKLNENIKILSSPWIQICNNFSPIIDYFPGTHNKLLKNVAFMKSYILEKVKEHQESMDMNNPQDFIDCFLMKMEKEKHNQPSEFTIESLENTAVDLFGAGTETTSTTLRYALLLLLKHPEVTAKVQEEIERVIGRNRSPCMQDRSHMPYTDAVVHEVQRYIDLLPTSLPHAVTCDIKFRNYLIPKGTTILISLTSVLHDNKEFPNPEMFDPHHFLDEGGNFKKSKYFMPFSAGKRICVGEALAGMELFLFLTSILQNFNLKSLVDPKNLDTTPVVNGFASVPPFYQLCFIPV
CYP2C19 inh – blockers of cytochrome P450 2C19 activity – biochemical, luminescence, ADME assay, primary screen | inhibition, % at 5 µM | P33261 | AID 778, 2007 | hit rate 21% among 96,000 | CYP2C19 Supersomes, luciferin-H EGE luminescence, 30 min;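 active means CYP2C19 inhibition above a set limit at 5 µM in the primary screen, cut at about 50% in these data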;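 further: plate controls were negative control wells for no effect and 2.5 mM tranylcypromine positive control for full effect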
CYP2C9 inh – blockers of cytochrome P450 2C9 activity – biochemical, luminescence, ADME assay, primary screen. P11712. CYP2C9 Supersomes, luciferin-H conversion. inhibition, % at 5 µM. hit rate 20% among 96,000. AID 777, 2007;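 active means blocking of liver enzyme CYP2C9 beyond about 50% at 5 µM, limit read from the data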
CYP2C19 activ – human CYP2C19 activators, primary screen, biochemical, luminescence; Cytochrome P450 2C19 (Homo sapiens), P33261; activation factor at 5 µM; 96,000 tested, under 10 active; recombinant CYP2C19, luciferin-H EGE luminescence; stronger effect = higher value; 0 = fully inhibited enzyme, 1 = untreated enzyme;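 active means activation factor of at least 2 at 5 µM in the primary screen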;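 further: 0 = wells with 2.5 mM tranylcypromine and 1 = vehicle-only wells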
Numbers without * were called inactive.

CCOC(=O)CC(=O)CSc1nc(-c2cccnc2)cc(C)c1C#N was read as CYP2C9 activ 0.2, CYP2C19 inh 35, CYP2C9 inh 81* and CYP2C19 activ 0.6.
`COc1ccc(NS(=O)(=O)c2c(C)cc(C)cc2C)cc1` gave CYP2C9 activ 0.1, CYP2C19 inh 88*, CYP2C9 inh 93* and CYP2C19 activ 0.1.
`CC(=O)Nc1ccc(NC(=O)C(C)O/N=C/c2cccc([N+](=O)[O-])c2)cc1` (configuration not stated) gave CYP2C9 activ 0.4, CYP2C19 inh 41, CYP2C9 inh 60* and CYP2C19 activ 0.6.
CC(=O)Nc1ccc(C2Nc3ccccc3C(=O)N2C2CCCCC2)cc1 (configuration not stated) was read as CYP2C9 activ 0.2, CYP2C19 inh 47, CYP2C9 inh 84* and CYP2C19 activ 0.5.
Cc1ccccc1OCCCCc1c(C)n[nH]c1C was read as CYP2C9 activ 0.5, CYP2C19 inh 65*, CYP2C9 inh 50* and CYP2C19 activ 0.3.
Screening COC(=O)c1ccc(CSc2nnc(Nc3ccccc3OC)s2)o1 returned CYP2C9 activ 1.6, CYP2C19 inh 50, CYP2C9 inh -58 and CYP2C19 activ 0.5.
For O=C(Nc1ccccc1N1CCOCC1)c1ccccc1NS(=O)(=O)c1ccc(F)cc1 the results were CYP2C9 activ 0.2, CYP2C19 inh 58*, CYP2C9 inh 78* and CYP2C19 activ 0.4.
`CCOC(=O)c1ccc(NC(=O)NC(C)C2CCCO2)cc1` (configuration not stated) gave CYP2C9 activ 0.9, CYP2C19 inh -7, CYP2C9 inh 10 and CYP2C19 activ 1.1.
For CCOC(=O)c1c(C(F)(F)C(F)(F)C(F)(F)C(F)(F)F)n[nH]c1C the results were CYP2C9 activ 0.1, CYP2C19 inh 95*, CYP2C9 inh 92* and CYP2C19 activ 0.1.
Screening Cc1nccn1S(=O)(=O)c1ccc(Br)cc1Br returned CYP2C9 activ 0.9, CYP2C19 inh 66*, CYP2C9 inh 10 and CYP2C19 activ 0.3.
For Cc1ccc(NC(=O)Cn2c(=O)oc3cc(S(=O)(=O)N4CCC(C)CC4)ccc32)cc1C the results were CYP2C9 activ 0.3, CYP2C19 inh 5, CYP2C9 inh 67* and CYP2C19 activ 1.
Screening COc1cccc(CNn2cnnc2)c1OCc1ccc(F)cc1 returned CYP2C9 activ 0.4, CYP2C19 inh 86*, CYP2C9 inh 57* and CYP2C19 activ 0.1.
For Cc1cnc(C(=O)Nc2ccccc2F)cn1 the results were CYP2C9 activ 1.1, CYP2C19 inh 13, CYP2C9 inh -13 and CYP2C19 activ 0.9.
Screening COc1cc2cc(C)c(SCC(=O)N3CCOCC3)nc2cc1OC returned CYP2C9 activ 0.6, CYP2C19 inh 16, CYP2C9 inh 37 and CYP2C19 activ 0.8.
Cc1ccc(NC(=O)NCc2ccc3c(c2)OCO3)cc1 was read as CYP2C9 activ 0.7, CYP2C19 inh 51*, CYP2C9 inh 31 and CYP2C19 activ 0.5.
Screening COc1cc2c(cc1OC)C(C(=O)NCC1COc3ccccc3O1)C(c1cccnc1)N(C)C2=O (configuration not stated) returned CYP2C9 activ 1, CYP2C19 inh 17, CYP2C9 inh -3 and CYP2C19 activ 0.8.
For O=C1CC(N(Cc2ccc3c(c2)OCO3)C(=O)Nc2ccc(F)cc2)C(=O)N1c1ccccc1 (configuration not stated) the results were CYP2C9 activ 1, CYP2C19 inh 13, CYP2C9 inh 3 and CYP2C19 activ 0.9.
`CC1CCN(S(=O)(=O)c2ccc3c(c2)CCN3C(=O)CCC(=O)O)CC1` gave CYP2C9 activ 1.2, CYP2C19 inh 7, CYP2C9 inh -17 and CYP2C19 activ 0.9.
Screening CC1(C)C(=O)Nc2ccccc2N1C(=O)COC(=O)C12CC3CC(CC(O)(C3)C1)C2 returned CYP2C9 activ 0.9, CYP2C19 inh 0, CYP2C9 inh 6 and CYP2C19 activ 1.
`C=CCn1sc(=N)c(C#N)c1N` gave CYP2C9 activ 0.8, CYP2C19 inh -6, CYP2C9 inh 16 and CYP2C19 activ 1.1.
`C=CCNc1cc(C(F)(F)F)nc(-c2ccccn2)n1` gave CYP2C9 activ 0.9, CYP2C19 inh -3, CYP2C9 inh 10 and CYP2C19 activ 1.
